Several values for one entry are separate records, joined by “and”; a condition that tells them apart may be missing. Equal entries are not always repeated. Inconclusive results are not listed. Entries that show only a call come without a potency. The source holds several records for some structures; these can differ, active in one and inactive in another. Activity calls are given as the source filed them. Calls follow the shape of the full dose curve.
Potency is read from the fitted curve at half-maximal effect.

For the experiment, the target named is Progesterone receptor (Homo sapiens) (UniProt P06401). Kind of experiment: qHTS assay to identify small molecule agonists of the progesterone receptor (PR) signaling pathway (AID 1346784). Also: nearly all actives have a fitted effect of over 30% in size. The following applies: PR-UAS-bla HEK293T, beta-lactamase FRET ratio, 16 h; series mostly up to 92.4 µM. The source says: U.S. Tox21 Program National Center for Advancing Translational Sciences [NCATS] NIH Chemical Genomics Center [NCGC] U.S. Environmental Protection Agency [EPA] National Institutes of Environmental Health Sciences [NIEHS] National Toxicology Program [NTP] U.S. Food and Drug Administration [FDA] […] Endocrine disrupting chemicals (EDCs) and their interactions with steroid hormone receptors like PR causes disruption of normal endocrine function. To identify the compounds that activate PR signaling, a PR-UAS-bla GripTite cell line i.e. PR-UAS-bla HEK 293T (Invitrogen, Carlsbad, CA, USA) containing a beta-lactamase reporter gene under the control of an Upstream Activator Sequence (UAS) was used to screen Tox21 10K compound library.
Chain of Progesterone receptor (Homo sapiens) (P06401 whole entry, looked up): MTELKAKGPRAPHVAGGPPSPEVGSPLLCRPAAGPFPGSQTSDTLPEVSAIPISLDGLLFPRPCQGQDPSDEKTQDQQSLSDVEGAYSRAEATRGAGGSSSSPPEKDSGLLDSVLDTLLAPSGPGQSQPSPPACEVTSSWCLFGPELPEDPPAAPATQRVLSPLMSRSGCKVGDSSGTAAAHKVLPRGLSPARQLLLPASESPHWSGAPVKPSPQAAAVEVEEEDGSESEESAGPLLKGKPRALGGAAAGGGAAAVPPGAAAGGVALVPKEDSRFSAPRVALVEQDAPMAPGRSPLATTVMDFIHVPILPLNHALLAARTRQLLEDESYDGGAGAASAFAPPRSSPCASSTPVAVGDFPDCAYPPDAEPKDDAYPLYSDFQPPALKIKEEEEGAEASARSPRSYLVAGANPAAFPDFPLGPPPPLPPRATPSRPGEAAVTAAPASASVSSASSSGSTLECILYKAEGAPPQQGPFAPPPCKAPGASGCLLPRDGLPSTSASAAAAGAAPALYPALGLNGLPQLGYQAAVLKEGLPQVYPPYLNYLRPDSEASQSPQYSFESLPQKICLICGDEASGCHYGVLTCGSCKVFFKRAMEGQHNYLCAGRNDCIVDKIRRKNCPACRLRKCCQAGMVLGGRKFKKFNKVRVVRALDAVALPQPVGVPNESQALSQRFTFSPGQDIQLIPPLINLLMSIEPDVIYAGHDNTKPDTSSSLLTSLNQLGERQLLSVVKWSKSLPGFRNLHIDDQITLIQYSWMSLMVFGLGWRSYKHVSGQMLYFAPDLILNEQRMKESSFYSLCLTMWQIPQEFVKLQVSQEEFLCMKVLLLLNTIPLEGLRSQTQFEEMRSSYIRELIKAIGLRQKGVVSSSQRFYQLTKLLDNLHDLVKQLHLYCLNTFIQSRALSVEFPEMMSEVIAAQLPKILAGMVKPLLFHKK
Tox21 Assay Protocol Summary: PR-UAS-bla HEK 293T cells were dispensed at 3,000 cells/5 uL of assay medium containing 2% charcoal stripped FBS per well into black wall/clear-bottom 1536-well plates using a Multidrop Combi (ThermoFisher Scientific, Waltham, MA) dispenser. After the assay plates were incubated at a 37C and 5% CO2 for 6hr, 23 nL of compounds dissolved in DMSO, positive controls or DMSO only was transferred to the assay plate by a Pintool station (Kalypsys, San Diego, CA). The plates were incubated at 37C and 5% CO2 for 16hr. Then 1 uL of LiveBLAzer B/G FRET substrate was added using a BioRAPTR FRD (Flying Reagent Dispenser, Aurora Discovery, San Diego, CA). After the plates were incubated at room temperature for 2 hours, fluorescence intensity was measured by an Envision plate reader (PerkinElmer, Shelton, CT).
Background: Quantitative high-throughput screening tests each substance at several concentrations.
With `NNCCc1ccccc1`, the Potency entry is “inactive”.
For `COc1ccc(CCN2CCC(Nc3nc4ccccc4n3Cc3ccc(F)cc3)CC2)cc1`, the Potency result is “inactive”.
Consider `CCOC(=O)C(C)C(C)=O` (stereo not given), for which the Potency entry is “inactive”.
With `O=C(O)c1cc(Cl)cc(Cl)c1` the entry was “inactive”.
With `CCOc1ccc2c(c1)C(C)=CC(C)(C)N2`, the Potency result is “inactive”.
In the case of `C#CC(C)(CC)OC(=O)c1ccccc1C(=O)O` (stereo not given), the Potency entry was “inactive”.
With `Cc1occc(=O)c1OC(=O)C(C)C` the entry was “inactive”; with `CC(C)(C)c1ccccc1`, “inactive”; with `CCn1c2ccccc2c2cc(N)ccc21`, “inactive”.
Consider `CC[C@]1(O)C[C@@H]2CN(CCc3c([nH]c4ccccc34)[C@@](C(=O)OC)(c3cc4c(cc3OC)N(C)[C@H]3[C@@](O)(C(=O)OC)[C@H](OC(C)=O)[C@]5(CC)C=CCN6CC[C@]43[C@@H]65)C2)C1`, for which the Potency entry is “inactive”.
Under `Cc1scc2c1N(C(=O)CN1CCN(C)CC1)c1ccccc1NC2=O` stands “inactive”; under `NC(N)=Nc1nc(CSCC/C(N)=N/S(N)(=O)=O)cs1`, “inactive”; under `COc1ccc(COC(C)=O)cc1`, “inactive”.
Under `O=C(Oc1ccccc1)c1ccccc1O` stands “inactive”.
Under `CCCCN(CCO)CCCC` stands “inactive”; under `CCC(=O)/C=C/C1C(C)=CCCC1(C)C` (stereo not given), “inactive”; under `[Cl][In]([Cl])[Cl]`, “inactive and 27.3 µM (active)”.
For `C=C(C)C1CC=C(C)C(OC(C)=O)C1` (stereo not given), the Potency entry is “inactive”.
As for `CCN(CC)C(=O)Nc1ccc(OCC(O)CNC(C)(C)C)c(C(C)=O)c1` (stereo not given), the Potency entry was “inactive”.
Under `CC(=O)OCCOCCOCCOC(C)=O` stands “inactive”; under `N[C@@H]1CONC1=O`, “inactive”.
For `Cc1cccc([N+](=O)[O-])c1C(=O)O`, the Potency entry is “inactive”.
Under `O=C(O)CP(=O)(O)O` stands “inactive”.
With `O=C(OCc1ccccc1)c1ccc(O)cc1` the entry was “inactive”; with `CC(C)(C)NC(=O)[C@@H]1CN(Cc2cccnc2)CCN1C[C@@H](O)C[C@@H](Cc1ccccc1)C(=O)N[C@H]1c2ccccc2C[C@H]1O`, “inactive”; with `O`, “inactive”.
With `O=C(O)CCc1ccccc1`, the Potency entry was “inactive”.
As for `Nc1ccc(O)cc1`, the Potency result was “inactive”.
With `c1ccc2c(c1)CCCC2C1=NCCN1` (stereo not given) the entry was “inactive”.
For `CC(=O)C1=C(C)[C@@H]2C[C@@]3(C1)[C@H](C)CC[C@H]3C2(C)C`, the Potency entry was “inactive”.
With `CC[C@@H](N)CO` the entry was “inactive”; with `CCCCOCCOC(=O)c1ccccc1C(=O)OCCOCCCC`, “inactive”; with `CC1=CC(=O)c2ccccc2C1=O`, “inactive”.
Take `CC(C)(C)c1ccc(O)c(C(C)(C)C)c1`: the Potency result was “inactive”.
Under `Nc1nc(=S)c2[nH]cnc2[nH]1` stands “inactive”; under `O=C1NCC2(CCN(CCc3ccccc3)CC2)O1`, “inactive”.
Take `O=c1n(CC2CO2)c(=O)n(CC2CO2)c(=O)n1CC1CO1` (stereo not given): the Potency entry is “inactive”.
Under `CCCCCCCCCCCCCCCCCl` stands 3.84 µM (active).
Under `O=C(O[C@@H]1Cc2c(O)cc(O)cc2O[C@@H]1c1cc(O)c(O)c(O)c1)c1cc(O)c(O)c(O)c1` stands “inactive”; under `CCCCC/C=C/CC1CC(=O)OC1=O` (stereo not given), “inactive”.

The record behind these values is PubChem BioAssay (Tox21).
